# Assay results from the supplement of paper PMC8285479.
# “And” between values parts separate entries of the source, which are not always exact repeats. Identical values can stand only once. Counter-ions that a name gives are not always drawn. ± gives the standard deviation of the averaged measurements. The full ranking holds about 1,900 compounds; the median of “normalised cell viability (NPI; 0 = phenylarsine oxide control, 1 = DMSO control)” is about 1, and the lowest 2% start at about 0.039. This is one part of a sample in which the lowest values are shown more often than they occur.
# Test system: NCI-H1944
# Experiment: normalised cell viability (NPI; 0 = phenylarsine oxide control, 1 = DMSO control) (fraction of DMSO control); NCI-H1944 is a non-small cell lung cancer line; higher = more viable cells (less compound toxicity)
# Details: 6 days
# [1] = glucocorticoid arm: hydrocortisone 2.75 uM co-treatment, compound 1 µM
# [2] = glucocorticoid arm: hydrocortisone 2.75 uM co-treatment, compound 5 µM
# [3] = glucocorticoid arm: hydrocortisone 2.75 uM pre-treated 2 days and continued, compound 1 µM
# [4] = glucocorticoid arm: hydrocortisone 2.75 uM pre-treated 2 days and continued, compound 5 µM
# [5] = glucocorticoid arm: vehicle, compound 1 µM
# [6] = glucocorticoid arm: vehicle, compound 5 µM
# 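Also: CTB read-out in 384-well plates, triplicate wells, NPI normalised per plate against 1 µM phenylarsine oxide (0) and 0.1% DMSO (1) controls.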
SMILES,normalised cell viability [1],normalised cell viability [2],normalised cell viability [3],normalised cell viability [4],normalised cell viability [5],normalised cell viability [6]
Cc1nc(Nc2n[nH]c3c2CN(C(=O)N[C@H](CN(C)C)c2ccccc2)C3(C)C)c2sccc2n1,0.832 ± 0.033,0.29 ± 0.072,1.05 ± 0.015,0.763 ± 0.02,0.12 ± 0.011,0.0302 ± 0.0031
CC(C)CC(=O)Nc1n[nH]c2c1CN(C(=O)C1CCN(C)CC1)C2(C)C,0.8357 ± 0.0074,0.369 ± 0.0055,0.968 ± 0.0056,0.962 ± 0.036,0.365 ± 0.023,0.0459 ± 0.004
N=C1Sc2ccccc2C2=NCCCN12,1.017 ± 0.0058,1.01 ± 0.031,1.02 ± 0.011,0.86 ± 0.28,1.002 ± 0.0068,1.02 ± 0.015
Cc1nc(N=Nc2ccc(C(=O)O)cc2)c(COP(=O)(O)O)c(C=O)c1O,0.999 ± 0.0017,0.998 ± 0.02,1.01 ± 0.01,1.005 ± 0.0087,0.9937 ± 0.0085,1 ± 0.016
CN(C)CCCCSC(=N)N,1.001 ± 0.0081,1.01 ± 0.011,1.02 ± 0.026,1.02 ± 0.011,0.9953 ± 0.0064,0.9883 ± 0.005
O=C(CCCCCCC(=O)NO)NO [Suberoyl bis-hydroxamic acid],0.958 ± 0.024,0.833 ± 0.053,0.968 ± 0.021,0.868 ± 0.04,1.005 ± 0.0057,0.9962 ± 0.0093
O=C(CCCCCCNC(=O)c1cnc(N(c2ccccc2)c2ccccc2)nc1)NO,0.9803 ± 0.0098,0.922 ± 0.018,0.996 ± 0.021,0.9343 ± 0.0021,1.01 ± 0.01,0.9873 ± 0.0071
O=C(CCCCCCNC(=O)c1cnc(N(c2ccccc2)c2ccccc2)nc1)NO [Rocilinostat (ACY-1215)],0.9393 ± 0.0064,0.966 ± 0.011,0.944 ± 0.015,0.945 ± 0.018,0.9923 ± 0.0021,0.918 ± 0.0096
NC(=S)c1ccc[n+]([C@@H]2O[C@@H](COP(=O)([O-])OP(=O)(O)OC[C@H]3O[C@@H](n4cnc5c(N)ncnc54)C(OP(=O)(O)O)[C@H]3O)C(O)C2O)c1 (some centres not stated) [Thio-NADP sodium],1.013 ± 0.0058,1.01 ± 0.026,1.03 ± 0.021,0.998 ± 0.013,1.013 ± 0.0058,1.013 ± 0.0058
CC(C)c1cc(-c2ccc(F)c3ccccc23)nc(N)n1,0.9813 ± 0.0081,0.9787 ± 0.005,0.991 ± 0.018,0.993 ± 0.013,0.984 ± 0.025,1.001 ± 0.0079
COc1ccc(Cl)cc1NC(=O)Nc1cc(C)nc2ccccc12,1.01 and 1.02,–,–,–,1 and 1.01,–
Cc1cc(Nc2ccc(NC(=O)c3ccc(Nc4ccnc5ccccc45)cc3)cc2)nc(N)n1,0.99 ± 0.017,-0.000696 ± 0.0048,0.9783 ± 0.0035,0.492 ± 0.5,1.006 ± 0.0075,0.000819 ± 0.0006
CNCc1ccc(C)c(NC(=O)c2ccc(Nc3nc(-c4ccccc4)c4ccccc4n3)cc2)c1,0.965 ± 0.017,0.939 ± 0.017,0.9953 ± 0.0021,0.959 ± 0.015,0.991 ± 0.0027,0.988 ± 0.011
O=C(O)C=C1CCCc2ccccc2C1O (configuration not stated),0.987 ± 0.012,0.948 ± 0.026,0.987 ± 0.02,0.994 ± 0.044,0.983 ± 0.0069,0.987 ± 0.01
Cc1cc(Cn2cnc3c2C[C@@H](C(=O)O)N(C(=O)C(c2ccccc2)c2ccccc2)C3)ccc1N,1.03 ± 0.01,1.01 ± 0.022,1.023 ± 0.0058,1.01 ± 0.014,1.027 ± 0.0058,1.02
Cn1ccc2cc3c(cc21)CCN3C(=O)Nc1cccnc1,1.02 ± 0.011,1.01 ± 0.018,1.05 ± 0.021,1.02 ± 0.017,1.03 ± 0.011,1.01 ± 0.01
Cc1cc2c(cc1Cl)N(C(=O)Nc1cccc3ncccc13)CC2,0.985 ± 0.011,0.965 ± 0.015,1 ± 0.016,1.03 ± 0.084,0.9793 ± 0.0086,0.992 ± 0.007
COc1cc2c(cc1C(F)(F)F)N(C(=O)Nc1cc(F)cc(-c3cccnc3)c1)CC2,0.994 ± 0.017,0.0391 ± 0.01,1.02 ± 0.01,0.903 ± 0.021,0.974 ± 0.028,0.00107 ± 0.00012
COc1ccc2cc(-c3nc(-c4ccc([S+](C)[O-])cc4)[nH]c3-c3ccncc3)ccc2c1 (configuration not stated) [Tie2 kinase inhibitor],1 ± 0.016,1.002 ± 0.0072,0.992 ± 0.0087,1 ± 0.018,0.997 ± 0.0017,0.9943 ± 0.0098
CN1CCc2c(c3ccccc3n2Cc2ccc(C(=O)NO)cc2)C1 [Tubastatin A HCl],0.9623 ± 0.0086,0.859 ± 0.016,0.967 ± 0.0035,0.913 ± 0.025,0.999 ± 0.01,0.9903 ± 0.0042
Cn1cc(C(=O)OCC2CCN(CCNS(C)(=O)=O)CC2)c2ccccc21,1.01 ± 0.01,0.997 ± 0.014,1.02 ± 0.011,1.03 ± 0.014,1.017 ± 0.0058,1.023 ± 0.0058
CN1CCc2c(c3ccccc3n2Cc2ccc(C(=O)NO)cc2)C1 [Tubastatin A],0.984 ± 0.013,0.983 ± 0.026,0.983 ± 0.023,1.01 ± 0.023,0.991 ± 0.011,0.9927 ± 0.0063
NS(=O)(=O)c1cc(C(=O)O)c(NCc2ccco2)cc1Cl [Furosemide],1.002 ± 0.0076,0.9983 ± 0.0029,0.999 ± 0.011,0.995 ± 0.015,0.984 ± 0.002,0.9897 ± 0.0047
OCC1OC(n2cnc3c(NCCc4ccccc4)ncnc32)C(O)C1O (configuration not stated) [N6-2-Phenylethyladenosine],1.006 ± 0.0069,0.9327 ± 0.0083,0.852 ± 0.27,1 ± 0.017,0.993 ± 0.0062,1 ± 0.017
N=C(N)NCCCCNC(=N)N [Arcaine sulfate],0.987 ± 0.012,0.994 ± 0.033,0.993 ± 0.0066,1.01 ± 0.038,0.987 ± 0.013,0.9957 ± 0.0045
C=C1C(=O)O[C@@H](CCC)[C@@H]1C(=O)O [Butyrolactone 3],1 ± 0.013,1.02 ± 0.015,0.998 ± 0.013,1.017 ± 0.0082,0.996 ± 0.0046,1.001 ± 0.0075
